# Measured values published in PubChem BioAssay.
# Values joined by “and” are separate entries in the source; they are usually repeats but may differ in a detail not shown here. Identical values can stand only once. Results filed as inconclusive are left out. Active and inactive are the calls of the source. Unless noted, no cut-off is given here; in the data, nearly all actives have AC50 up to about 26 µM.
# Assays:
# [1] = viability loss in pontine glioma line – cell-based, SU-DIPG-XVII, MIPE5.0, CellTiter-Glo, qHTS, dose response (AID 1347060); details: CellTiter-Glo ATP luminescence;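 for AC50: cells exposed to compound for 48 hours before viability readout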
# [2] = viability loss in pontine glioma line – cell-based, SU-DIPG-XIII, MIPE4.0, CellTiter-Glo, qHTS, dose response (AID 1347061; cut-off not given, nearly all actives have AC50 up to about 37 µM;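 note: cells exposed to compound for 48 hours before readout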); details: CellTiter-Glo ATP luminescence
# [3] = viability loss in pontine glioma line – cell-based, JHH-DIPG-1, MIPE4.0, CellTiter-Glo, qHTS, dose response (AID 1347062; cut-off not given, nearly all actives have AC50 up to about 27 µM;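 for AC50: cells exposed to compound for two days before readout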); details: JHH-DIPG-1 viability, CellTiter-Glo ATP luminescence
# [4] = viability loss in pontine glioma line – cell-based, SU-DIPG-IV, MIPE4.0, CellTiter-Glo, qHTS, dose response (AID 1347063; cut-off not given, nearly all actives have AC50 up to about 30 µM;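 note: compound exposure lasted 48 hours before the viability readout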); details: CellTiter-Glo ATP luminescence
# [5] = viability loss in pontine glioma line – cell-based, SU-DIPG-XIII, MIPE5.0, CellTiter-Glo, qHTS, dose response (AID 1347064; cut-off not given, nearly all actives have AC50 up to about 23 µM;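 for AC50: cells exposed to compound for 48 hours before the viability read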); details: CellTiter-Glo ATP luminescence
# [6] = viability loss in pontine glioma line – cell-based, SU-DIPG-XXV, MIPE5.0, CellTiter-Glo, qHTS, dose response (AID 1347065); details: CellTiter-Glo ATP luminescence;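 note: cells exposed to compound for 48 hours before ATP readout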
# [7] = growth inhibition of DIPG cells – cell-based, MIPE4.0 library, CellTiter-Glo luminescence, qHTS (AID 1347066; cut-off not given, nearly all actives have AC50 up to about 30 µM;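 note: cells exposed to compound for 48 hours before readout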); details: SU-DIPG-VI viability, CellTiter-Glo ATP luminescence
# [8] = JHH-DIPG-1 glioma cell viability, MIPE5.0 library, CellTiter-Glo luminescence, qHTS (AID 1347067); details: JHH-DIPG-1 glioma viability, CellTiter-Glo ATP luminescence;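 note: cells exposed to compound for 48 hours before readout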
# [9] = growth inhibition of DIPG cells – cell-based, MIPE5.0 library, qHTS (AID 1347068; cut-off not given, nearly all actives have IC50 up to about 30 µM;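 for IC50: cells exposed to compound for 48 hours before viability readout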); details: SU-DIPG-XXV viability
# [10] = viability loss with induced miR-34 in A549 – imaging, A549 dox-inducible miR-34, nuclei and caspase counts, primary screen (AID 1347080;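 active = compounds whose cell count with miR-34 switched on is under 0.7 times the count with it off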); details: A549 miR-34 inducible, Hoechst nuclei count, 48 h
# [11] = compounds altering HSF1 focus formation in cells – imaging, Selleck Cancer Library (AID 1347162; in the data active = plate-normalised HSF1 focus index below about 0.46); details: human cells, HSF1 nuclear foci imaging, at 10 µM; SSMD: measured here: HSF1 foci SSMD mean; cell count: measured here: cell number; plate-normalised HSF1 focus index: stronger effect = lower value
# [12] = MELAS cybrid and Rieske KO viability enhancers – cell-based, MELAS cybrids, Rieske KO mouse fibroblasts, CellTiter-Glo, primary screen (AID 1508586;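 active = mean z-score across replicates of 1.96 or higher in either the MELAS or the Rieske mutant cell line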;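 note: z relative to plate mean and SD of compound and empty wells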); details: low glucose
# [13] = galactose survival enhancers in mitochondrial complex I cybrids – cell-based, galactose medium, ATP luminescence, primary screen (AID 1645843;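 active = z-score of at least 1.8 in each of two replicates, scored against plate mean and spread of sample wells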;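 note: positive z means more ATP and so rescue of galactose-driven cybrid death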); details: complex I mutant cybrid cells, 72 h, stronger effect = higher value
# [14] = stronger effect = lower value, cell number ratio, induced over uninduced
# [15] = measured here: relative caspase fold change +Dox/-Dox
# [16] = measured here: total cells with miR-34 induction, stronger effect = lower value
# [17] = measured here: total cells without miR-34 induction
# [18] = MELAS cybrid survival, CellTiter-Glo 48 h, stronger effect = higher value
# [19] = Rieske KO mouse fibroblast survival, CellTiter-Glo 72 h
compound,measurement,setting,value
O=c1c(-c2ccc(O)cc2)coc2cc(O[C@@H]3O[C@H](CO)[C@@H](O)[C@H](O)[C@H]3O)ccc12,outcome,[1],inactive
same,outcome,[2],inactive
same,outcome,[3],inactive
same,outcome,[4],inactive
same,outcome,[5],inactive
same,outcome,[6],inactive
same,outcome,[7],inactive
same,outcome,[8],inactive
same,outcome,[9],inactive
O=C(NCCS(=O)(=O)c1ccc(C(F)(F)F)cn1)c1ccc(Cl)cc1,outcome,[1],inactive
same,outcome,[2],inactive
same,outcome,[3],inactive
same,outcome,[4],inactive
same,outcome,[5],inactive
same,outcome,[6],inactive
same,outcome,[7],inactive
same,outcome,[8],inactive
same,outcome,[9],inactive
same,fold change,[10]; [14],0.87 (inactive)
same,fold change,[10]; [15],0.351
same,cell count,[10]; [16],7940
same,cell count,[10]; [17],9120
same,SSMD,[11],3.34
same,cell count,[11],7080
same,plate-normalised HSF1 focus index,[11],1.2 (inactive)
same,z-score,[12]; [18],-0.369 (inactive)
same,z-score,[12]; [19],0.00298
c1cc(CN2CCCNCCNCCCNCC2)ccc1CN1CCCNCCNCCCNCC1,outcome,[1],inactive
same,outcome,[2],inactive
same,outcome,[3],inactive
same,outcome,[4],inactive
same,outcome,[5],inactive
same,outcome,[6],inactive
same,outcome,[7],inactive
same,outcome,[8],inactive
same,outcome,[9],inactive
Cc1cnc(Nc2ccc(CN3CCOCC3)cc2)nc1Nc1cccc(S(=O)(=O)NC(C)(C)C)c1,AC50,[1],4.17 µM (active)
same,AC50,[2],10.5 µM (active)
same,AC50,[3],11.8 µM (active)
same,AC50,[4],11.8 µM (active)
same,AC50,[5],3.32 µM (active)
same,AC50,[6],3.32 µM (active)
same,AC50,[7],8.33 µM (active)
same,AC50,[8],5.9 µM (active)
same,IC50,[9],3.72 µM (active)
COc1cc2nc(N3CCCN(C)CC3)nc(NC3CCN(Cc4ccccc4)CC3)c2cc1OC,AC50,[1],10.5 µM (active)
same,AC50,[2],26.4 µM (active)
same,AC50,[3],7.43 µM (active)
same,AC50,[4],10.5 µM (active)
same,AC50,[5],13.2 µM (active)
same,AC50,[6],10.5 µM (active)
same,AC50,[7],9.35 µM (active)
same,AC50,[8],13.2 µM (active)
same,IC50,[9],11.8 µM (active)
same,fold change,[10]; [14],0.884 (inactive) and 1.04 (inactive) and 1.01 (inactive)
same,fold change,[10]; [15],1.51 and 1.3 and 0.404
same,cell count,[10]; [16],672 and 5080 and 2320
same,cell count,[10]; [17],760 and 4890 and 2300
same,SSMD,[11],1.64
same,cell count,[11],6820
same,plate-normalised HSF1 focus index,[11],1.1 (inactive)
same,z-score,[12]; [18],-0.436 (inactive)
same,z-score,[12]; [19],-1.67
same,z-score,[13],-1.38 (inactive)
COc1cc(CCc2cc(NC(=O)c3ccc(N4C[C@@H](C)N[C@@H](C)C4)cc3)n[nH]2)cc(OC)c1,AC50,[1],0.417 µM (active)
same,AC50,[2],8.33 µM (active)
same,AC50,[3],18.7 µM (active)
same,AC50,[4],16.6 µM (active)
same,AC50,[5],0.235 µM (active)
same,AC50,[6],0.263 µM (active)
same,AC50,[7],23.5 µM (active)
same,AC50,[8],13.2 µM (active)
same,IC50,[9],8.33 µM (active)
